# This is a sample that favours compounds with a hit; in the whole collection about 4% have one here.
# Mtb betalactam – beta-lactam sensitization of Mtb H37Rv; M. tuberculosis H37Rv growth with meropenem, percent inhibition; inhibition, % at 25 µM; 0.27% of 330,000 active; AID 434955; call rule not given here;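 also: growth measured after seven days incubation then overnight dye step; 0% = bacteria only wells and 100% = bacteria with antibiotic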
# Mtb FBA inh – Mtb fructose-bisphosphate aldolase inhibition | AID 588726 | inhibition, % at 1 µM | 2.3% of 360,000 active | purified M. tuberculosis FBA, fluorescence read-out | P9WQA3; in the data active = inhibition above about 27%;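 also: 0% = vehicle and 100% = reference inhibitor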
# CCHFV vOTU inh – CCHFV vOTU protease inhibition; Pep-AMC fluorescence; inhibition, % at 11.5 µM; 0.55% of 370,000 active; AID 651958; also: 0% = vehicle wells with enzyme and 100% = no enzyme wells
# MazEF act – activators of E. coli MazEF toxin-antitoxin RNase | P0AE70 | FAM/BHQ RNA-DNA oligo cleavage fluorescence, 5 h | activation, % at 20 µM | 0.32% of 350,000 active; in the data active = activation above about 50%
# Target sequence (P0AE70 whole entry, looked up): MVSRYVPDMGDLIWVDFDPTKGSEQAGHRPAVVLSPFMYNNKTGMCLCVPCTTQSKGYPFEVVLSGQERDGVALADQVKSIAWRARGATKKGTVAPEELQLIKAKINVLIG
# GDH-TPI inh – inhibits GDH-TPI coupling enzymes, artifact for Mtb FBA screen; GDH-TPI coupled enzyme counterscreen, NADH absorbance; inhibition, % at 4.8 µM; 1.2% of 360,000 active; AID 588335;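 also: 0% = DMSO wells and 100% = wells lacking the enzyme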
# Active calls of the source: *; ? = inconclusive; nt = not tested or not shown; + = active, no number. Rule as the data show it, unless noted: active = inhibition above about 30%; inactive = the rest.
SMILES,Mtb betalactam,Mtb FBA inh,CCHFV vOTU inh,MazEF act,GDH-TPI inh
CC(C)C[C@@H]1NC(=O)[C@H]2C[C@@]3(C)c4ccccc4N[C@H]3N2C1=O,nt,nt,-5,nt,nt
CCN(CC(=O)NCc1ccccc1Cl)CC(=O)Nc1c(F)cccc1F,-1,2,3,-3,44*
Cc1noc(NS(=O)(=O)c2ccc(NC(=O)c3ccc(N(C)C)cc3)cc2)c1C,25,3,21,-3,32*
COc1cc(C(=O)NCC(=O)N/N=C/c2ccc(-c3cccc([N+](=O)[O-])c3)o2)cc(OC)c1OC,5,-3,14,10,38*
Oc1[nH]c2ccccc2c1N=Nc1ccc(F)cc1,8,-9,4,+,9
C=CCNC(=O)Nc1ccc2c(c1)[C@@]1(CC(=O)N(CC(C)C)C1c1ccccc1)C(=O)N2C (stereo not given in full),nt,nt,2,nt,nt
O=C(c1sccc1Cl)N1CCC(n2nnc3ncccc32)CC1,nt,nt,-1,nt,nt
Cc1ccc(NC(=O)c2ccc(NCC3CCCO3)c([N+](=O)[O-])c2)cc1Cl (stereo not given),-4,-2,2,267*,4
Nc1[nH]c(C(=O)c2ccccc2)c(-c2ccccc2)c1C(=O)NCCc1c[nH]c2ccccc12,nt,nt,6,nt,nt
O=C1OCCN1C(=O)[C@H]1[C@H](c2ccc([N+](=O)[O-])cc2)C(c2ccc(F)cc2)=NN1c1ccccc1,nt,-1,12,-2,20
C=CS(=O)(=O)c1c2cc(OC)ccc2nc2ccc(OC)cc12,nt,38*,-28,-106,9
Nc1ccc2c(c1)Cc1cc(Cl)c(Cl)cc1-2,nt,3,0,-6,6
CCN(CC)CCCNc1oc(-c2ccccc2[N+](=O)[O-])nc1C#N,-4,1,-1,4,8
CC1Cc2ccccc2N1C(=O)COC(=O)c1cccnc1Cl (stereo not given),3,1,-20,6,6
c1ccc(-c2nc3ccccn3c2NCc2ccc3c(c2)OCO3)cc1,8,12,-29,3,14
CCCn1nc(C(=O)Oc2ccc3c(C)cc(=O)oc3c2)c2ccccc2c1=O,-2,+,-380,-1,6
CCc1ccc(Nc2ncc3c(n2)CC(C)CC3=O)cc1 (stereo not given),-5,-1,10,2,1
CSc1nc(SCC(N)=O)c2c3c(sc2n1)CN(C)CC3,0,26,-17,-22,23
O=c1oc2c(CN3CCOCC3)c(O)ccc2c2c1CCCC2,-2,+,-194,-3,29
Oc1[nH]c2ccc(Br)cc2c1N=Nc1ccc(F)cc1,42,-5,-2,564*,7
COc1cccc(C(=O)COc2ccc3ccc(=O)oc3c2)c1,-2,5,-5,-5,5
NS(=O)(=O)c1ccc(NC(=S)NNC(=O)c2ccc(Br)o2)cc1,-3,1,16,-2,33*
Cc1c(N2C(=O)/C(=C\c3ccc(N(C)C)cc3)N(C)C2=S)c(=O)n(-c2ccccc2)n1C,11,-33,9,131*,12
CCCCCCCCNC(=O)C1CSCCS(=O)(=O)N1Cc1ccc(OC)cc1 (stereo not given),nt,nt,-3,nt,nt
Cc1ccc2ccc(C3C(=O)c4ccccc4C3=O)nc2c1,7,0,-13,85*,11
SMILES,Mtb betalactam,Mtb FBA inh,CCHFV vOTU inh,MazEF act,GDH-TPI inh
O=CN/N=C/c1c(O)ccc2ccccc12,?,3,-3,-22,22
O=C(Nc1nc2cc3c(cc2s1)OCO3)C1=COCCO1,0,-5,22,10,42*
CC1=C(C(=O)OC2CCCCC2)C(c2ccc(N(C)C)cc2)NC(=O)N1 (stereo not given),-11,2,1,6,-4
Cc1c2c(n3c(nc4ccccc43)c1C#N)N(CCCN(C)C)CC2,-4,141*,-129,-6,7
CC(=O)Nc1ccc(C(/C=C/c2ccccc2)Cc2ccccc2)cc1 (stereo not given),nt,nt,6,nt,nt
COc1ccc(C(=O)NCCS(=O)(=O)NCc2ccc(C)cc2)cc1,0,-1,-3,-3,10
O=C(CSc1nnc(-c2ccccc2)n1-c1ccc(Cl)cc1)Nc1ccc(OCc2ccccc2)cc1,nt,nt,5,nt,nt
CN(c1ccc(NC(=O)Cc2cn(C)c3ccccc23)cc1)c1ccccn1,nt,nt,0,nt,nt
COC(=O)c1cc(Br)ccc1-c1ccc(/C=N/n2nnnc2N)o1,-9,3,4,54*,44*
Cc1cc(S(=O)(=O)ON2C(=O)c3ccccc3C2=O)ccc1F,-5,37*,8,0,8
COc1ccc2nc(Cl)cc(Cl)c2c1,-9,0,-18,-4,-8
COc1cc(/C=N/NC(=O)c2cccnc2)cc(Br)c1O,4,2,16,6,44*
O=C(N/N=C/C(Cl)=C\c1ccccc1)c1ccco1,-3,-1,1,-4,33*

# Compound activity as filed in PubChem.
